Source: ChEMBL document CHEMBL1157539, “Thousands of chemical starting points for antimalarial lead identification” (Nature, 2010)
In all, about 13,000 compounds were measured (“IFI”: median about 4, highest 2% from about 17 on). Shown is part of a subset that was picked to be rich in the highest values.

Experiment: GSK_TCMDC: Inhibition Frequency Index (IFI). The number of non-kinase HTS assays where a compound showed > 50 % inhibition, expressed as a percentage of the number of such assays in which the compound was tested
Type: functional

| Structure (SMILES) | IFI |
| --- | --- |
| COc1cc2ccccc2c(OC)c1CCNCCCCNCCc1c(OC)cc2ccccc2c1OC | 14.5% |
| Cc1ccc2[nH]c(-c3ccccc3)cc(=NN=Cc3cccnc3)c2c1 | 1.52% |
| CC1(CCc2ccccc2)N=C(Nc2ccc(Cl)cc2)N=C(N)C1c1ccc(Cl)c(Cl)c1 (stereo unspecified) | 26.6% |
| CCc1cn(CC(=O)N(CCOc2ccc(-c3ccc(C(F)(F)F)cc3)cc2)CCN(CC)CC)c(SCc2ccc(F)cc2)nc1=O | 6.34% |
| CC(Cc1ccc(OCCN2CCN(c3ccc(Cl)cc3)CC2)cc1)NCC(O)c1cccc(C(F)(F)F)c1 (stereo unspecified) | 18.1% |
| Cc1cnc(Nc2cccc(CCN3CCOCC3)c2)nc1NC(C)C | 17.2% |
| CCCCCCCNc1cc(C)nc2ccc(OC)cc12 | 7.3% |
| CCCCN(CCCC)/C(=N/C(=N)NCc1ccc(Cl)c(Cl)c1)NCCCCCCN/C(=N\C(=N)NCc1ccc(Cl)c(Cl)c1)N(CCCC)CCCC | 22.9% |
| Cc1ccc2c(c1)c(C1CCN(C(=O)c3ccc([N+](=O)[O-])o3)CC1)cn2C | 4.35% |
| O=[N+]([O-])c1ccc(/C=N/O)nc1 | 23.4% |
| Cc1cc(N[C@@H](Cc2ccccc2)C(=O)NC2CCCC2)nc(Nc2ccccc2)n1 | 7.32% |
| Cc1ccccc1CCNC(=O)c1cnc(N2CCN(c3ccncc3)CC2)c(Cl)c1 | 20.8% |
| O=C(NC1CCC(CCN2CCc3ccc(-c4cnccn4)cc3CC2)CC1)c1cccc(-n2cccn2)c1 (stereo unspecified) | 5.3% |
| CC(C)C[C@H](NC(=O)c1cc2ccccc2s1)C(=O)N[C@H]1CCN(Cc2ccc(OC3CCN(C)C3)c(Cl)c2)C1 (stereo partly specified) | 6.67% |
| O=C(Nc1cccc([N+](=O)[O-])c1)Nc1cccc(C(F)(F)F)c1 | 12.4% |
| CCCCOc1ccc(-c2nc3ccccc3[nH]2)cc1 | 2.14% |
| COc1ccc(CCN(C)CCOc2ccc(NC(=O)c3cccc4cc5ccccc5nc34)cc2)cc1OC | 6.67% |
| Clc1ccc(Nc2nc3ccc(Cl)cc3nc2Nc2ccc(Cl)cc2)cc1 | 10.1% |
| Cc1cc(N)nc2ccc(-c3ccc(CN)cc3)cc12 | 4.83% |
| FC(F)(F)COc1ccc(CNCCCCCCNCc2ccc(OCC(F)(F)F)c3ccccc23)c2ccccc12 | 21% |
| CC(CCCCC(=O)Nc1ccc(CC(C)NCCc2cccc(Cl)c2)cc1)NCCc1cccc(Cl)c1 (stereo unspecified) | 4.29% |
| Nc1ccc(-c2nc3cc(C4=N[C@H]5CCCC[C@H]5N4)ccc3o2)cc1[N+](=O)[O-] | 1.41% |
| C[C@H](Cc1ccc(OCCCCOc2ccc(C[C@@H](C)NC[C@H](O)c3cccc(Cl)c3)cc2)cc1)NC[C@H](O)c1cccc(Cl)c1 | 11.6% |
| Cc1ccc(/C=C/C(=O)NC2CCC(N3CCC(c4ccccc4C)CC3)CC2)cc1F (stereo unspecified) | 13.3% |

| Structure (SMILES) | IFI |
| --- | --- |
| CCOC(=O)c1ccc(NC(=O)N[C@H]2CCN(CCCCCNC(=O)/C=C/c3ccc(Cl)c(Cl)c3)C2)cc1 | 7.91% |
| CCCCCCCN1CC[C@@H](CCCc2ccnc3ccc(OCCCCN/C(N)=N/O)cc23)[C@@H](CC)C1 | 9.66% |
| Fc1ccc2c(NN=Cc3ccc(Cl)cc3)ccnc2c1 | 0.74% |
| Nc1nc2c(ncn2COC(COCc2ccccc2)COCc2ccccc2)c(=O)[nH]1.Nc1nc2ncn(COC(COCc3ccccc3)COCc3ccccc3)c2c(=O)[nH]1 | 0% |
| CCc1ccc(CN2CCC(CNC(=O)c3cc(-c4cccc(C(F)(F)F)c4)cs3)C2)cc1 (stereo unspecified) | 14% |
| CN1CCN(CCc2ccc3nc(-c4csc(Cc5cc(Cl)ccc5OCc5ccccc5)n4)[nH]c3c2)CC1 | 10.2% |
| COc1ccc(NC(=O)Nc2ccc(C)c(-c3ccc(C(=O)Nc4ccncc4)cc3)c2)cc1 | 25.4% |
| COc1ccc(C(c2ccc(N(C)C)cc2)c2ccc(N(C)C)cc2)cc1 | 18.2% |
| O=C(/C=C/c1ccc(C(F)(F)F)cc1)NCCCCCN1CCCN(C(=O)Nc2ccc(Cl)c(Cl)c2)CC1 | 20.4% |
| COc1ccc2nccc([C@@H](O)CN3CCC(NCc4nc5cc(F)cc(F)c5[nH]4)CC3)c2c1 | 3.65% |
| Cc1ccc(CNC(=O)[C@H](Cc2ccccc2)Nc2cc(C)nc(NCc3ccccc3C)n2)cc1 | 4.88% |
| COc1ccc2cc(-c3nc(-c4c(Cl)cccc4Cl)[nH]c3-c3ccnc(NCCC4CCCN4C)c3)ccc2c1 (stereo unspecified) | 11.3% |
| CC(C)Cc1cn(-c2nc(-c3nc4ccccc4[nH]3)cs2)c2ccncc12 | 4.94% |
| COC(=O)c1cccc(CNCc2ccc(-c3ccc(-c4nc5cccc(C)c5[nH]4)s3)cc2)c1 | 7.55% |
| Oc1c(C(Nc2ccccn2)c2ccco2)cc(Cl)c2cccnc12 (stereo unspecified) | 22.6% |
| Clc1ccc(/N=C(/NCCCCCCCN/C(=N\c2ccc(Cl)cc2)Nc2ccc(Cl)cc2)Nc2ccc(Cl)cc2)cc1 | 17.1% |
| CC(CCON1C(N)=NC(N)=NC1(C)C)c1ccc(Cl)c(Cl)c1 (stereo unspecified) | 7.09% |
| COc1ccc2ccccc2c1C=NN=c1cc(C)[nH]c2c(C)cccc12 | 1.48% |
| Cc1[nH]c(C)c(-c2ccc(OCc3ccc(F)cc3)nc2)c(=O)c1Br | 3.57% |
| Oc1ccc(CCNc2nc(N/N=C/c3ccc(Cl)cc3)nc(N3CCNCC3)n2)cc1 | 0.75% |
| O=C(Nc1ccc(Cl)cc1)c1cccc2nc(C(F)(F)F)[nH]c12 | 21.3% |
| CCNC(=O)Nc1ccc(N(C)c2ccnc(NC3CC3)n2)cc1 | 2.97% |
| CCn1c(-c2nonc2N)nc2c(-c3cccc(NC(=O)NCc4ccccc4)c3)ncc(OCCCN)c21 | 12.9% |
| Cc1cccc(Nc2c(-c3cc(Br)ccc3O)nc3ncccn23)c1 | 8.7% |

| Structure (SMILES) | IFI |
| --- | --- |
| Cc1ccccc1C1CCN(C2CCC(NC(=O)c3cc4cc(C(C)C)ccc4[nH]3)CC2)CC1 (stereo unspecified) | 19.6% |
| Cc1ccccc1CCNC(=O)c1ccc(N2CCN(c3ccncc3)CC2)nc1 | 2.08% |
| O=C1CCCN1CCCNCc1cccc(-c2cccc(-c3nc4cc(F)ccc4[nH]3)c2)c1 | 4.85% |
| Nc1nccc2ccc(-c3ccsc3)cc12 | 10.1% |
| O=C(Nc1cc(C(F)(F)F)cc(C(F)(F)F)c1)Nc1ccc(Cl)c(Cl)c1 | 19.1% |
| COc1cccc(NC(=O)c2cc(Br)cc(N3CCN(c4ccncc4)CC3)c2)c1 | 12.5% |
| CC(C)C(C(=O)Nc1ccc2c(c1)OCO2)c1ccc(Cl)cc1 (stereo unspecified) | 9.18% |
| COc1ccc(CCNCCCCNCCc2ccc(OC)c3ccccc23)c2ccccc12 | 13.9% |
| CSc1ccc2ccccc2c1CNCCCCCCNCc1c(SC)ccc2ccccc12 | 12.3% |
| CSc1ccc(CN2CCC(NC(=O)c3ccc(-c4cccc(C(F)(F)F)c4)s3)CC2)cc1 | 15.2% |
| Cc1ccc2[nH]c(-c3cc(-c4cccc(C#N)c4)cnc3N)nc2c1 | 7.14% |
| C=CCOC(=O)N1CCC(CNCc2cccc(-c3ccc(-c4nc5cccc(C)c5[nH]4)s3)c2)C1 (stereo unspecified) | 3.81% |
| COc1ccc(CNCc2ccc(-c3cccc(-c4nc5cc(C(F)(F)F)ccc5[nH]4)c3)cc2)cc1 | 14.3% |
| CC(C)Cc1cn(-c2nc(-c3nc4ccccc4[nH]3)cs2)c2cc(Cl)ccc12 | 1.18% |
| O=C(Nc1ccc(N2CCC(Nc3ccccn3)CC2)cc1)c1cnc(Cl)c(Cl)c1 | 17.4% |
| Nc1c2ccccc2nc2cc([N+](=O)[O-])ccc12 | 6.92% |
| CC(C)COc1ccc(Cl)cc1Cc1ccc(-c2nc3cc(CCN(C)C)ccc3[nH]2)o1 | 16% |
| CC(CN1CCN(C)CC1)C(=O)Nc1ccc(-c2cccc(-c3nc4cc(F)ccc4[nH]3)c2)cc1 (stereo unspecified) | 2.78% |
| O=C(NCCc1ccccc1)[C@H](Cc1ccccc1)Nc1ccnc(NCC2CCCCC2)n1 | 20.4% |
| O=C(NC1CCN(Cc2cccc(C(F)(F)F)c2)CC1)c1ccc(-c2cccc(C(F)(F)F)c2)s1 | 12.7% |
| COc1cccc(NC(=O)Nc2ccc(-c3oc(C(=O)NCC(c4ccccc4)N(C)C)cc3-c3ccncc3)cc2)c1 (stereo unspecified) | 6.85% |
| CC(C)N1CCN(C(CN2CCN(CCCOc3cccc(F)c3)CC2)c2ccc(F)cc2)CC1 (stereo unspecified) | 6.2% |
| CCN(CC)CCCC(C)Nc1c(-c2ccc(OC)cc2)cnc2ccccc12 (stereo unspecified) | 0% |
| CC(C)COc1ccc(Cl)cc1Cc1nc(-c2nc3ccc(CN4CCCC4)cc3[nH]2)co1 | 16.1% |

| Structure (SMILES) | IFI |
| --- | --- |
| Nc1nc(N)c2c(ccc3c2ccn3Cc2ccc3c(c2)OCO3)n1 | 6.67% |
| COc1cc2nc(C)nc(Nc3ccc(Cc4ccccc4)cc3)c2cc1OC | 6.35% |
| CN(C)CCN(C)Cc1ccc(-c2ccc3c(Nc4ccc(F)cc4Cl)ccnc3c2)o1 | 9.86% |
| Cc1c(Cl)cccc1N=C(S)NN=Cc1ccccn1 | 6.3% |
| Cc1cc(N[C@@H](Cc2ccccc2)C(=O)NCCOc2ccccc2)nc(NCCc2ccccc2)n1 | 16.3% |
| Fc1ccc2[nH]c(-c3ccc(-c4cccc(CN5CCN(c6ccncc6)CC5)c4)cc3)nc2c1 | 18.1% |
| Cc1cc(NCCc2ccccc2)nc(NC(=N)Nc2cccc([N+](=O)[O-])c2)n1 | 6.21% |
| CN1CCN(CC2(Nc3nccc(NCCc4cn(C)c5ccccc45)n3)CCCCC2)CC1 | 14.3% |
| O=C(c1ccc([N+](=O)[O-])o1)N1CCC(Cc2ccc(C(F)(F)F)cc2)CC1 | 9.52% |
| CC(C)(C)c1ccc(CN2CCC(NC(=O)c3ccc(-c4cccc(C(F)(F)F)c4)s3)CC2)cc1 | 13% |
| CCCCNC(=N)Nc1ccc(OCCCOc2ccc(NC(=N)NCCCC)cc2)cc1 | 2.99% |
| CC(C)N1CCN(C(CN2CCN(CCCOc3ccccc3-c3ccccc3)CC2)c2ccc(F)cc2)CC1 (stereo unspecified) | 13.5% |
| CN1CCN(c2ccc(Nc3nccc(-c4c(-c5cccc(NC(=O)c6c(F)cccc6F)c5)nn5ccccc45)n3)cc2)CC1 | 9.35% |
| O=S(=O)(NCCN1CCCC1)c1ccc(-c2ccc(CNCc3ccccc3)cc2)cc1F | 6.54% |
| CCc1c(C)nc(-n2nc(C)cc2NC(=O)C(CC)c2ccccc2)[nH]c1=O (stereo unspecified) | 11.8% |
| CCN1CCC(N(Cc2ccc(-c3ccc(C(F)(F)F)cc3)cc2)C(=O)Cn2c(CCc3cccc(F)c3F)cc(=O)c3c2CCC3)CC1 | 4.96% |
| O=C(Nc1ccc(OC(F)(F)F)cc1)Nc1ccc([N+](=O)[O-])cc1 | 20.1% |
| NCC1CCCN1Cc1cccc(-c2ccc(-c3nc4ccccc4[nH]3)s2)c1 (stereo unspecified) | 0.97% |
| Cc1cccn2c(=O)c3cc(C(=O)NCCc4ccccc4)c(=N)n(CCCOC(C)C)c3nc12 | 4.3% |
| CCC(COCc1ccc(Cl)cc1)N(C)CCN(C)C(CC)COCc1ccc(Cl)cc1 (stereo unspecified) | 19.6% |
| COc1ccc(CCNc2nc(NCc3ccccc3)c3cc(OC)c(OC)cc3n2)cc1OC | 5.84% |
| C[C@H](Cc1ccc(C[C@@H](C)NC[C@H](O)c2cccc(Cl)c2)cc1)NC[C@H](O)COc1ccccc1 | 7.91% |
| NS(=O)(=O)c1cccc(-c2ccc3ncc(N4CCOCC4)nc3c2)c1 | 3.7% |
| CCn1c(Sc2ccc([N+](=O)[O-])c(C#N)c2)nnc1-c1ccc(Cl)cc1 | 3.4% |
